HIF-2a block = blocks HIF-2a reporter activity. inhibition, % at 18.8 µM. 360,000 tested, 0.72% active. 786-0 RCC cells HIF-2a reporter, luciferase luminescence, overnight;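 active means inhibition of the luminescence signal of 40% or more relative to plate controls, in a single-dose primary screen at 18.75 µM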
TWEAK-Fn14 inh = inhibitors of TWEAK-Fn14 interaction signaling | TWEAK-stimulated Fn14 reporter cells, luciferase luminescence, 8 h | inhibition, % at 10 µM | 360,000 tested, 2% active | AID 1159606; in the data active means inhibition above about 50%
MITF TRPM1 inh = inhibitors of MITF-driven TRPM1 promoter in melanoma cells. SK-MEL-5 TRPM1 promoter luciferase, 24 h. AID 488899. 330,000 tested, 0.83% active. inhibition, % at 12.5 µM;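 active means mean inhibition across replicates of 60% or more, whatever share of single replicates reaches that level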
Shn3 3UTR inh = reduces Shn3 3'UTR luciferase signal in osteoblasts | Clone20 osteoblast Shn3 3'UTR firefly luciferase, 24 h | inhibition, % at 12.5 µM | 360,000 tested, 0.52% active;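 active means mean inhibition of at least 75% with every replicate also reaching 75%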;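 further: 0% = median of neutral control wells and 100% = pilot-screen positive control compound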
EBV LMP1 NFkB = inhibitors of Epstein-Barr LMP1-induced NF-kappaB reporter. 350,000 tested, 0.69% active. LMP1-induced NF-kappaB luciferase reporter cells, luminescence. inhibition, % at 12.5 µM. AID 504558; in the data active means inhibition above about 41%;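 further: 0% = neutral control wells and 100% = reference inhibitor control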
TROY NFkB inh = inhibitors of TROY-dependent NF-kB signaling. Q293 LMP1-TROYcd NF-kB luciferase reporter, 4 h. inhibition, % at 10 µM. AID 1347056. 360,000 tested, 0.98% active;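 active means compounds whose plate-normalised and pattern-corrected inhibition of the luciferase reporter signal at the single screening dose is 50% or more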
An asterisk follows results filed as active; / = no result shown. Sampled rows, rich in hits. Any-hit rate of the full collection: about 3.4%.

SMILES | HIF-2a block | TWEAK-Fn14 inh | MITF TRPM1 inh | Shn3 3UTR inh | EBV LMP1 NFkB | TROY NFkB inh
CCOC(=O)C1=C(COC(=O)c2sccc2C)NC(=O)NC1C (stereo not drawn) | 3 | -16 | 7 | -1 | -3 | 7
Cc1nn(CC(=O)Nc2cccc(C(F)(F)F)c2)c(=O)c2cccn12 | 4 | -2 | -3 | -10 | 4 | 17
O=C(NC(CSCc1ccccc1)C(=O)N/N=C/c1ccc(O)cc1O)c1ccc([N+](=O)[O-])cc1 (stereo not drawn) | 13 | -9 | 70* | 91* | 17 | 5
CN1C2CCC1CC(NC(=O)c1cc(S(=O)(=O)N(C)C)c(Cl)cc1Cl)C2 (stereo not drawn) | 4 | 2 | 4 | -25 | 0 | -21
Cc1cccc(-c2cc(C(=O)Nc3ccc4c(c3)OCCO4)c3ccccc3n2)c1 | -40 | 55* | -8 | 14 | -8 | 13
CCNc1ccc(Br)cc(C(=O)/C=C/c2ccc(Cl)cc2)c1=O | 3 | -1 | 27 | 82 | -94 | -5
Cn1nnnc1SCSc1nnnn1C | -12 | 6 | 4 | 11 | 11 | 2
COC(=O)[C@@]12C[C@@H](CC(=O)NCCc3ccccc3OC)C(=O)N(Cc3ccc4c(c3)OCO4)C1=CCC(C)(C)C2 | -6 | / | / | / | / | /
COc1ccc2cc(CN(CC3CCCO3)C(=O)Nc3ccccc3OC)c(=O)[nH]c2c1 (stereo not drawn) | 9 | 16 | 29 | 8 | 49* | -4
COc1ccc(NC(=O)N(CCN2CCCC2)Cc2cc3cc(OC)c(OC)cc3[nH]c2=O)cc1 | 6 | -2 | -13 | 3 | 44* | 3
COc1ccccc1C(=O)NCCC(=O)Nc1ccc(S(=O)(=O)N2C(C)CCCC2C)cc1 (stereo not drawn) | 7 | 18 | 13 | -5 | 6 | 2
COC(=O)c1c(-c2ccc(C)cc2)csc1NC(=O)Cc1ccc(OC)c(OC)c1 | 18 | 57* | 2 | 34 | 6 | 42
Cc1cc(NC(=O)c2ccccc2NS(=O)(=O)c2c(C)c(C)cc(C)c2C)no1 | 20 | 38 | 11 | 16 | 16 | 53*
CC1(c2ccccc2)CC(C)(C)N2C(=O)/C(=C3\SC(=S)NC3=O)c3cccc1c32 (stereo not drawn) | 9 | 70* | 12 | 31 | 10 | 61*
COc1ccccc1N1CCN(C(=O)C2CCCN(S(=O)(=O)c3ccc4c(c3)CCCN4C(C)=O)C2)CC1 (stereo not drawn) | 7 | 32 | 16 | 87* | 13 | 21
Cc1ccc(NC(=O)CN(C)C(=O)COc2ccc(Br)cc2)cc1 | 4 | -8 | / | 4 | 2 | -6
CC(Sc1nc(-c2ccc(F)cc2)cs1)C(=O)N1c2ccccc2CC1C (stereo not drawn) | 27 | 30 | 13 | 15 | 59* | 9
O=C(Cc1ccc(-n2c(=O)c3sccc3n(CC(=O)Nc3ccccc3F)c2=O)cc1)NCc1ccco1 | 5 | 14 | -14 | 60 | 69* | -8
N#C/C(=N/Nc1ccc(OC(F)(F)F)cc1)C(N)=S | -256 | 80* | 3 | -30 | 34 | 49
COc1ccc(/C=C/c2c(-c3ccc(OC)cc3)oc3ccc(-c4ccc(OC)cc4)cc23)cc1 | -12 | -1 | 8 | -19 | 2 | 0
CCc1nc(NCC2CCCO2)c2oc3ccccc3c2n1 (stereo not drawn) | 19 | 87* | 12 | 6 | 2 | /
Cc1ccc(C(=O)NC(=S)Nc2ccc(Oc3ccc(Cl)cc3)cc2)cc1 | 3 | 1 | 4 | -14 | -3 | 51*
CC(C)CC(=NNC(=O)c1ccncc1)c1cc(Cl)ccc1O | 14 | 35 | 55 | 85* | 73* | 25
O=C(c1ccc(CSc2nc3ccncc3[nH]2)cc1)N1CCCCCC1 | -101 | 12 | -50 | 12 | 23 | -30
COC(=O)c1ccc(C(C(=O)NCc2ccccc2)N(Cc2cccs2)C(=O)c2cnccn2)cc1 (stereo not drawn) | 9 | 35 | -4 | 7 | -6 | 2
SMILES | HIF-2a block | TWEAK-Fn14 inh | MITF TRPM1 inh | Shn3 3UTR inh | EBV LMP1 NFkB | TROY NFkB inh
CCN(CC)C(=O)CSc1nc2ccc(NC(=O)CSc3nnc(COc4ccccc4C)n3C)cc2s1 | 4 | 46 | 2 | 18 | 11 | 38
Nc1cc(N)cc(-c2nc3ccccc3o2)c1 | -58 | 82* | 9 | -22 | -4 | 25
CCOc1ccc2nc(N3CCC(C(=O)N4CCN(c5ncccn5)CC4)CC3)sc2c1 | -99 | 0 | / | 1 | -1 | -23
CCOC(=O)C(=O)N(C)c1c(CC)nc2c(OCc3cc(Cl)cc(Cl)c3)cccn12 | 7 | 15 | / | -4 | / | -4
CCOc1ccc(NS(=O)(=O)c2ccc(N)cc2)cc1 | -13 | -7 | 9 | 10 | 2 | -2
Cc1c(NS(=O)(=O)c2cc(C(=O)OCC(=O)c3ccccc3F)ccc2Cl)c(=O)n(-c2ccccc2)n1C | -9 | 0 | / | -11 | -6 | -17
COc1ccc(/C=N/n2cnc3c([nH]c4ccc(C)cc43)c2=O)cc1CN1CCCC1 | 13 | 8 | 83* | -16 | -3 | 1
COc1ccc(C(=O)Nn2c(C)nc3ccccc3c2=O)cc1Br | 13 | 5 | 5 | 1 | 0 | -29
O=C(Nc1ccccc1-c1nnn(CC(=O)N2CCc3ccccc3C2)n1)C1CCC1 | 12 | 71* | 1 | -5 | -2 | /
COc1ccc2sc(-c3ccc(S(C)(=O)=O)cc3)c(C#CCO)c2c1 | -160 | 77* | -21 | -19 | -12 | 46
CCCS(=O)(=O)Nc1ccc(Nc2c3ccccc3nc3ccccc23)c(OC)c1 | 30 | -40 | 75* | 88* | 43* | -27
C=CCC[C@H](Cc1ccc(F)cc1)C(=O)OC[C@@H](Cc1c[nH]c2ccccc12)NC(=O)[C@H](CC=C)CC(=O)NCCO | 3 | 21 | 2 | 13 | -2 | 21
COc1cc(/C=C/c2ccc3cccc(O)c3n2)cc(Br)c1OC | -215 | 19 | -1 | 0 | 2 | -33
Cc1cnc(C(=O)OC(C)C(=O)Nc2ccc(Oc3ccccc3)cc2)cn1 (stereo not drawn) | -58 | -1 | -24 | -26 | 71* | 8
CCOC(=O)CSc1nnc(NC(=O)c2cc([N+](=O)[O-])cc([N+](=O)[O-])c2)s1 | -2 | 85* | 5 | -9 | -6 | 66*
CCOC(=O)C(=CNc1ccc2c(c1)CCN2C(C)=O)C(=O)OCC | -136 | 19 | 13 | -53 | 49* | 47
O=C(CCN1C(=O)/C(=C/c2ccccc2)SC1=S)Nc1ccccn1 | 8 | -2 | -4 | -4 | 1 | 20
O=C1NC(=S)NC1=Cc1ccc2c(c1)CCC2 | -49 | -7 | -21 | -6 | 93* | -41
Cc1cccc(Cn2cnc3c(nnn3Cc3ccc(Cl)cc3)c2=O)c1 | 14 | 1 | 1 | 14 | 4 | 24
CCCN(CC(=O)Nc1ccccc1OC)C(=O)Cn1c(=O)oc2ccccc21 | -6 | -21 | 18 | 1 | -5 | -28
C/C(=N\Nc1nc(-c2ccccc2)cs1)c1cccs1 | -202 | 43 | -10 | -33 | -52 | 13
CCc1ccccc1Nc1nc(N)nc(COC(=O)C2CCN(C(=O)c3ccc(F)cc3)CC2)n1 | 15 | 9 | 4 | 75 | -2 | 10
